# Measured values: publication PMC7862700, “An all-to-all approach to the identification of sequence-specific readers for epigenetic DNA modifications on cytosine”
# Legend:
# Assay in all cases: DAPPL (digital affinity profiling via proximity ligation, sequencing); 10 mM Tris-HCl pH 7.5, 50 mM NaCl, 1 mM DTT, 4% glycerol, room temperature, 30 min; GST-TFs on glutathione beads, 16-mer random dsDNA library, 0.1% formaldehyde crosslink after washing; high values mean tight binding
# Settings in all cases: protein: recombinant; tags: N-terminal GST; dsDNA, one strand shown
# FEV = target: T1, FEV (Homo sapiens, UniProt Q99581 1-238)
# T1 sequence: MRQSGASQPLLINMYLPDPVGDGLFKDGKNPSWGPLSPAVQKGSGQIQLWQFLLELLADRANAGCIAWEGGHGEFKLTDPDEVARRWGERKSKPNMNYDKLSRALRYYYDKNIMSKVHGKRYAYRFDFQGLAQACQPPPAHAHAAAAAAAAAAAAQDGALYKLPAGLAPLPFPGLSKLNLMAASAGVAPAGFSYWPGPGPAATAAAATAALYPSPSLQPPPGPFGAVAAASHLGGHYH
# How it was run: (§1)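 Yeast served to express human transcription factors as GST fusions, which were then captured on glutathione beads and labelled with DNA barcodes. Pooled with a tag-only sample, they were incubated with 200 nmole of a 16-mer random double-stranded DNA library for 30 min at room temperature in Tris/NaCl/DTT/glycerol buffer, washed, crosslinked with 0.1% formaldehyde, ligated by proximity, amplified by PCR and sequenced. Dividing each hexamer's read frequency for a factor by its frequency for the tag-only sample gives the binding signal.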
# ETV5 = ETV5 (Homo sapiens, UniProt P41161 1-510)
# ETV5, sequence (P41161 whole entry): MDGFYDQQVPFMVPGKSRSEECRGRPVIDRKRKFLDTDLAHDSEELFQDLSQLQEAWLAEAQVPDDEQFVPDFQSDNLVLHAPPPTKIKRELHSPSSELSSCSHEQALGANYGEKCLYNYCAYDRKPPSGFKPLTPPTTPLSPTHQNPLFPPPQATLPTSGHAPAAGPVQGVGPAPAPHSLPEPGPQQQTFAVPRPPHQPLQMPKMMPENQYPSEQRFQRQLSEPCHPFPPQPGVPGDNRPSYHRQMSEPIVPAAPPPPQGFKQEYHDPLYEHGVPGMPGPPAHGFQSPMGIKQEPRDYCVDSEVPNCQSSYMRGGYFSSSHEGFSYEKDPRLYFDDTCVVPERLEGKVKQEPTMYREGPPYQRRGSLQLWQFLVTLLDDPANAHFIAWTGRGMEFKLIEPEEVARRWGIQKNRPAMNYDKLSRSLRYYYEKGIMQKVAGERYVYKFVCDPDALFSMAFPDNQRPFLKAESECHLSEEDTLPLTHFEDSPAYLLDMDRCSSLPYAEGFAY
# How it was run: as §1
# SPIC = target: T2, SPIC (Homo sapiens, UniProt Q8N5J4 1-248)
# T2 sequence: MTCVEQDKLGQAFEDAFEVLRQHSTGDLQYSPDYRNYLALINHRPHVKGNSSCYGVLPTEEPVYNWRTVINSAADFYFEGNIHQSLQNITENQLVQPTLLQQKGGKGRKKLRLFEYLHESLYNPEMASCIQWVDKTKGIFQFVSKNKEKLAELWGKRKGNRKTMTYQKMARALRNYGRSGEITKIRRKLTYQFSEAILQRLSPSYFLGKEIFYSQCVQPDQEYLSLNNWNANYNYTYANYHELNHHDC
# How it was run: as §1
# ELF4 = ELF4 (Homo sapiens, UniProt Q99607 1-663)
# ELF4, sequence (Q99607 whole entry): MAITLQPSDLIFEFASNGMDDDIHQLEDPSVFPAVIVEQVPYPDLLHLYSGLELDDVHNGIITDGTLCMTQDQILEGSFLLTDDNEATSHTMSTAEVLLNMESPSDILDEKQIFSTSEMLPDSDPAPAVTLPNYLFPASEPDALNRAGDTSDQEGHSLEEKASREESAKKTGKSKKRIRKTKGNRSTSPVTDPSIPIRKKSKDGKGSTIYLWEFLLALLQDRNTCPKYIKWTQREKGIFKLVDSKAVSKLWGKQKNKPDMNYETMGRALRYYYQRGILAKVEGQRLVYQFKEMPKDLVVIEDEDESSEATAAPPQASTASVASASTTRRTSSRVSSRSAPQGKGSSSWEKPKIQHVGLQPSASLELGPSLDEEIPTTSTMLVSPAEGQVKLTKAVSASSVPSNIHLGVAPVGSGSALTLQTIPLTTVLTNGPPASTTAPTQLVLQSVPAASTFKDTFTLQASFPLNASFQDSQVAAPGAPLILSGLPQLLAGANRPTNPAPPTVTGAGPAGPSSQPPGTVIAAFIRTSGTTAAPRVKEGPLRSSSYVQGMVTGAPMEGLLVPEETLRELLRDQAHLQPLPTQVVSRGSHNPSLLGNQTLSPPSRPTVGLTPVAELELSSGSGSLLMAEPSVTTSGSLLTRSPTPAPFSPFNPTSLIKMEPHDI
# How it was run: as §1
# ELK4 = target: T3, ELK4 (Homo sapiens, UniProt P28324-2 1-405)
# T3 sequence: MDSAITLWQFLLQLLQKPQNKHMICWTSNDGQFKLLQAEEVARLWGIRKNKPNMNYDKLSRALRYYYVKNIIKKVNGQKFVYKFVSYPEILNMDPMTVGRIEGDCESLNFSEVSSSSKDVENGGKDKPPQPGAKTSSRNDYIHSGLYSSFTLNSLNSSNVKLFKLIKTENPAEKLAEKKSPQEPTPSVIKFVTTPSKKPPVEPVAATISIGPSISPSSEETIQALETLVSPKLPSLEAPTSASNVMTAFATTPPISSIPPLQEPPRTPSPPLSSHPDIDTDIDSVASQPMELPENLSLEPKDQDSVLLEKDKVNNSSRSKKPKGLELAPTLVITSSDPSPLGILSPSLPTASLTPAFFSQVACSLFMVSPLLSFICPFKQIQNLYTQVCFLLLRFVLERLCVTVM
# How it was run: as §1
# ETV2 = target: T4, ETV2 (Homo sapiens, UniProt O00321 1-342)
# T4 sequence: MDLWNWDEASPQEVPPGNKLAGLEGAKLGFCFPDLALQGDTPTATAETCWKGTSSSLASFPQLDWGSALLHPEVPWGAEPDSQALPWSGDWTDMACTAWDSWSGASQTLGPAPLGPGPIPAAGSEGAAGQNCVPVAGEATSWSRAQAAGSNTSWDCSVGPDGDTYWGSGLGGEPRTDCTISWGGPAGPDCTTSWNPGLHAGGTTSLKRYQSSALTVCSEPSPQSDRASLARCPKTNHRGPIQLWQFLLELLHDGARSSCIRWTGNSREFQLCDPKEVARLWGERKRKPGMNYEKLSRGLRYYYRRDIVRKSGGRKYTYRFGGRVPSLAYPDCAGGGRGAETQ
# How it was run: as §1
# ELF3 = target: T5, ELF3 (Homo sapiens, UniProt P78545 1-371)
# T5 sequence: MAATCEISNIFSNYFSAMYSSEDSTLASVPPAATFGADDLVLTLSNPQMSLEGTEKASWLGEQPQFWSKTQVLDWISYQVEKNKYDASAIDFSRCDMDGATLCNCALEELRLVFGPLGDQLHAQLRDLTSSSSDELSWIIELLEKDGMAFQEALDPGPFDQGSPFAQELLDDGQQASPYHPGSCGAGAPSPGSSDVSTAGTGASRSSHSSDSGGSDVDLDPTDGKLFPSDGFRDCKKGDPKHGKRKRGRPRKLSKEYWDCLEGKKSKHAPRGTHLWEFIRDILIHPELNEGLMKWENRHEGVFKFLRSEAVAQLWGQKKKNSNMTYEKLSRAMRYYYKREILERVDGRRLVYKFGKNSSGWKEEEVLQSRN
# How it was run: as §1
# ETV1 = ETV1 (Homo sapiens, UniProt P50549 1-477)
# ETV1, sequence (P50549 whole entry): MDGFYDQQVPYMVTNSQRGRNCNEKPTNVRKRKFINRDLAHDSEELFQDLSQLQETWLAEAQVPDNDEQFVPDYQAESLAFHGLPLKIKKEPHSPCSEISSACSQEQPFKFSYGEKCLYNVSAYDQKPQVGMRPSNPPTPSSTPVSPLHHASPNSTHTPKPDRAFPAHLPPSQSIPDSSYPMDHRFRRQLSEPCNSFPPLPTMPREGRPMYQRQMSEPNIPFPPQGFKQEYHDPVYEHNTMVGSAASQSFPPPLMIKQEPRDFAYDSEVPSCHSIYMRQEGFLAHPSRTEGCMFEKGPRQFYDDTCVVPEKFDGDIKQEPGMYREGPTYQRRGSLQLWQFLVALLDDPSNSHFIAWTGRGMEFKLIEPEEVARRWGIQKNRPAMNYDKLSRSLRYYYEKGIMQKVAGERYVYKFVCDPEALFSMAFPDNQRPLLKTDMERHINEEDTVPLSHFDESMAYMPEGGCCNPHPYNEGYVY
# How it was run: as §1
# ERF = target: T6, ERF (Homo sapiens, UniProt P50548 1-548)
# T6 sequence: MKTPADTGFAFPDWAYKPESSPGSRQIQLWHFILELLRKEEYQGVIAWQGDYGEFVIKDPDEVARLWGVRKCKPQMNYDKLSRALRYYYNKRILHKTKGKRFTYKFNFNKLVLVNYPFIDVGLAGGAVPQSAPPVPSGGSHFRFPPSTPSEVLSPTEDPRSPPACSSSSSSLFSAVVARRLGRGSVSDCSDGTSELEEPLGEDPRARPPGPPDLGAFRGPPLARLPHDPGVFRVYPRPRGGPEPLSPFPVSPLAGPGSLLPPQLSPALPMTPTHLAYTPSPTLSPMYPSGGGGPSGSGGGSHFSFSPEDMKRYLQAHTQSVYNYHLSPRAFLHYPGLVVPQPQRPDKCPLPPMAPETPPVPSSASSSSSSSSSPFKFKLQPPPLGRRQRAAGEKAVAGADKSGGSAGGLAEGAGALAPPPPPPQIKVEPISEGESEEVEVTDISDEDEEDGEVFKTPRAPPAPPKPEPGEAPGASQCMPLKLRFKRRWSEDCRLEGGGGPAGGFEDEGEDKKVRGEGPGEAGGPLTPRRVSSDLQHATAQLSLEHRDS
# How it was run: as §1
# ETV3L = target: T7, ETV3L (Homo sapiens, UniProt Q6ZN32 1-361)
# T7 sequence: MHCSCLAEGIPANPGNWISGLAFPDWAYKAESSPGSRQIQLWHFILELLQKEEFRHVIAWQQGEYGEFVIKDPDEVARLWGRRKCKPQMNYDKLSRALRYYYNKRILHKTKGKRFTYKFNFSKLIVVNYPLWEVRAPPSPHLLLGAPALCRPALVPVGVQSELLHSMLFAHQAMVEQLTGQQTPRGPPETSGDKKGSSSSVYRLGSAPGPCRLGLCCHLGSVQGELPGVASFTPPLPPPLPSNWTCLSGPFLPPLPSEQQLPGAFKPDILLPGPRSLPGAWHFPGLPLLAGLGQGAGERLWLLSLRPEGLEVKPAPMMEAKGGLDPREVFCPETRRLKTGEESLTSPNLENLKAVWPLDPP
# How it was run: as §1
# ETS2 = target: T8, ETS2 (Homo sapiens, UniProt P15036 1-469)
# T8 sequence: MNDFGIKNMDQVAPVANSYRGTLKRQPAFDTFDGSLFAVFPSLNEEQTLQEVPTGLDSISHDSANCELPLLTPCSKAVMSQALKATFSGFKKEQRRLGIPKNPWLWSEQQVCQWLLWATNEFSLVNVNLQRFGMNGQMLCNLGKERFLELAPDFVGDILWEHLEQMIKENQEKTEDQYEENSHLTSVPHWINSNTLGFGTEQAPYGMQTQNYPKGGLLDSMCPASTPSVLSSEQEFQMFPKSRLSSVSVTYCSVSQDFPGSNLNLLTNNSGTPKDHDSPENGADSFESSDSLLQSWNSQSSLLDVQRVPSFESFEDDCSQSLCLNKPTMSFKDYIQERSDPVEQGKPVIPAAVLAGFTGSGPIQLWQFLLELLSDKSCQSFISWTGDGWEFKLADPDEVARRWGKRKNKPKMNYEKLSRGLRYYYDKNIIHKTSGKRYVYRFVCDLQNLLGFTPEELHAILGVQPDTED
# How it was run: as §1
# SPDEF = target: T9, SPDEF (Homo sapiens, UniProt O95238 1-335)
# T9 sequence: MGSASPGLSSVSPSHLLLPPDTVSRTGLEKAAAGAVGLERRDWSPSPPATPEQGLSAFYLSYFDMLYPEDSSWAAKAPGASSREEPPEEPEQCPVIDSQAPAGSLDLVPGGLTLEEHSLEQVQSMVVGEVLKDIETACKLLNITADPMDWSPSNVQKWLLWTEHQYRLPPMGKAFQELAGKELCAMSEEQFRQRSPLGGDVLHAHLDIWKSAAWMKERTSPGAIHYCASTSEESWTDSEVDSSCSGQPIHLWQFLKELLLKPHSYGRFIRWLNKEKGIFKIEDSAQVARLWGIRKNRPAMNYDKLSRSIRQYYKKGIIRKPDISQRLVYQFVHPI
# How it was run: as §1
# ETV7 = target: T10, ETV7 (Homo sapiens, UniProt Q9Y603 1-341)
# T10 sequence: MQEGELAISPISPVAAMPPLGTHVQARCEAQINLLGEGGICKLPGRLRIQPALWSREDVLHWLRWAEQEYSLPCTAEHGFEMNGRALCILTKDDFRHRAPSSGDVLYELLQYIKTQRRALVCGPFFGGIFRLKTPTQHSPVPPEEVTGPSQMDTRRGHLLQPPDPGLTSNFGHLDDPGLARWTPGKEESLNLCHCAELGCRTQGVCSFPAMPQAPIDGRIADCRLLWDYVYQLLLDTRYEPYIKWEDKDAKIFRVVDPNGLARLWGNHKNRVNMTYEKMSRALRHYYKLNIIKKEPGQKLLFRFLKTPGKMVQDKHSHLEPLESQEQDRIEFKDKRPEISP
# How it was run: as §1
# ELF5 = target: T11, ELF5 (Homo sapiens, UniProt Q9UKW6-2 1-255)
# T11 sequence: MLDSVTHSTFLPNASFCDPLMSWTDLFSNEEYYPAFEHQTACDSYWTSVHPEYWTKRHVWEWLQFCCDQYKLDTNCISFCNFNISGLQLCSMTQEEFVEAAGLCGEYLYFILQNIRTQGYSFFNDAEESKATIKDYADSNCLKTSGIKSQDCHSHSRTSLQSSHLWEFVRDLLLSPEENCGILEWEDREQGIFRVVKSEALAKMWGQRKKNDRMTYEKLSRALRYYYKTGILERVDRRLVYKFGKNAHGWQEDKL
# How it was run: as §1
# ETV3 = target: T12, ETV3 (Homo sapiens, UniProt P41162-2 1-143)
# T12 sequence: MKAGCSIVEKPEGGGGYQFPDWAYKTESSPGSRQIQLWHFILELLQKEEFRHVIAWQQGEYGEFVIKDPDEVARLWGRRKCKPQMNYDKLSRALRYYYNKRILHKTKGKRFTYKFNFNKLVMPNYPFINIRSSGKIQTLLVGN
# How it was run: as §1
# ETV6 = ETV6 (Homo sapiens, UniProt P41212 1-452)
# ETV6, sequence (P41212 whole entry): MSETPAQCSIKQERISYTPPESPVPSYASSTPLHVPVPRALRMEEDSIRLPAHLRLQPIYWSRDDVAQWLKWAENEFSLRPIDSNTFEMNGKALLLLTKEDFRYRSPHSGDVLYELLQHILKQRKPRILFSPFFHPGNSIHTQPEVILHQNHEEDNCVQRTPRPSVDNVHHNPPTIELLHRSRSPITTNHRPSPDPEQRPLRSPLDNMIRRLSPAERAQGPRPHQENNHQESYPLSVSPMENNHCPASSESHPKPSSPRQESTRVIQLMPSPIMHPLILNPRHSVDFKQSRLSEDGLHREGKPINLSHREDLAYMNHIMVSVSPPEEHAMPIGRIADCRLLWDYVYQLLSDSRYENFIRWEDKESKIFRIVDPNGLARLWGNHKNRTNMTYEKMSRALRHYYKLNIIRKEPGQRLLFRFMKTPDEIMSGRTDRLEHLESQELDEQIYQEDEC
# How it was run: as §1
sequence,measurement,setting,value
ACATCA,binding signal,FEV,"1.17 fold enrichment (6-mer frequency, TF over GST control)"
same,binding signal,ETV5,"1.17 fold enrichment (6-mer frequency, TF over GST control)"
same,binding signal,SPIC,"1.13 fold enrichment (6-mer frequency, TF over GST control)"
same,binding signal,ELF4,"1.19 fold enrichment (6-mer frequency, TF over GST control)"
same,binding signal,ELK4,"1.14 fold enrichment (6-mer frequency, TF over GST control)"
same,binding signal,ETV2,"1.22 fold enrichment (6-mer frequency, TF over GST control)"
same,binding signal,ELF3,"1.15 fold enrichment (6-mer frequency, TF over GST control)"
same,binding signal,ETV1,"1.15 fold enrichment (6-mer frequency, TF over GST control)"
same,binding signal,ERF,"1.13 fold enrichment (6-mer frequency, TF over GST control)"
same,binding signal,ETV3L,"1.08 fold enrichment (6-mer frequency, TF over GST control)"
same,binding signal,ETS2,"1.11 fold enrichment (6-mer frequency, TF over GST control)"
same,binding signal,SPDEF,"1.07 fold enrichment (6-mer frequency, TF over GST control)"
same,binding signal,ETV7,"1.1 fold enrichment (6-mer frequency, TF over GST control)"
same,binding signal,ELF5,"1.07 fold enrichment (6-mer frequency, TF over GST control)"
same,binding signal,ETV3,"1.14 fold enrichment (6-mer frequency, TF over GST control)"
same,binding signal,ETV6,"1.16 fold enrichment (6-mer frequency, TF over GST control)"
ACATGT,binding signal,FEV,"1.03 fold enrichment (6-mer frequency, TF over GST control)"
same,binding signal,ETV5,"1.16 fold enrichment (6-mer frequency, TF over GST control)"
same,binding signal,SPIC,"1.13 fold enrichment (6-mer frequency, TF over GST control)"
same,binding signal,ELF4,"1.15 fold enrichment (6-mer frequency, TF over GST control)"
same,binding signal,ELK4,"1.27 fold enrichment (6-mer frequency, TF over GST control)"
same,binding signal,ETV2,"1.21 fold enrichment (6-mer frequency, TF over GST control)"
same,binding signal,ELF3,"1.02 fold enrichment (6-mer frequency, TF over GST control)"
same,binding signal,ETV1,"1.09 fold enrichment (6-mer frequency, TF over GST control)"
same,binding signal,ERF,"1.15 fold enrichment (6-mer frequency, TF over GST control)"
same,binding signal,ETV3L,"1.19 fold enrichment (6-mer frequency, TF over GST control)"
same,binding signal,ETS2,"1.15 fold enrichment (6-mer frequency, TF over GST control)"
same,binding signal,SPDEF,"1.19 fold enrichment (6-mer frequency, TF over GST control)"
same,binding signal,ETV7,"1.16 fold enrichment (6-mer frequency, TF over GST control)"
same,binding signal,ELF5,"1.12 fold enrichment (6-mer frequency, TF over GST control)"
same,binding signal,ETV3,"1.16 fold enrichment (6-mer frequency, TF over GST control)"
same,binding signal,ETV6,"1.14 fold enrichment (6-mer frequency, TF over GST control)"
